PubChem BioAssay (NCATS)
Inconclusive results are not listed. Calls of active or inactive are those of the source. Calls come from the whole dose curve; as a rule, active = well fitted inhibition curve with a large enough effect; inconclusive = small, poorly fitted or top-dose-only effect; inactive = flat fitted curve, though single readings scatter.

Columns and labels:
Assay in all cases: qHTS profiling for inhibitors of Plasmodium falciparum proliferation (AID 504749); note: nearly all actives have a fitted effect of over 60% in size
Conditions in all cases: P. falciparum in erythrocytes, SYBR Green DNA, 72 h; series mostly up to 28.7 µM
[1] = tested on: 3D7
How it was run: (§1)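 In a 72 h erythrocytic culture (37 C, humidified, 5% CO2) at 2.5% hematocrit and 0.3% starting parasitemia, compounds were tested; SYBR Green I in detergent lysis buffer stained parasite DNA overnight.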

[2] = tested on: 7G8
How it was run: as §1

[3] = tested on: CP185
How it was run: as §1

[4] = tested on: CP194
How it was run: as §1

[5] = tested on: CP201
How it was run: as §1

[6] = tested on: CP237
How it was run: as §1

[7] = tested on: CP238
How it was run: as §1

[8] = tested on: CP247
How it was run: as §1

[9] = tested on: CP262
How it was run: as §1

[10] = tested on: CP265
How it was run: as §1

[11] = tested on: CP268
How it was run: as §1

[12] = tested on: CP305
How it was run: as §1

[13] = tested on: CP335
How it was run: as §1

[14] = tested on: DIV30
How it was run: as §1

[15] = tested on: Dd2
How it was run: as §1

[16] = tested on: ECU
How it was run: as §1

[17] = tested on: GB4
How it was run: as §1

[18] = tested on: HB3
How it was run: as §1

[19] = tested on: P94_40
How it was run: as §1

[20] = tested on: TAB109
How it was run: as §1

Measured: Potency

Oc1ccc(/C=C\c2cc(O)cc(O)c2)cc1
inactive: all assays above
